# Assay results published in publication PMC4336329 (PLoS ONE, 2015).
# Screen size: about 310,000 compounds; about 14,000 (4.5%) showed an effect of 50% or more. Effects have a minus sign here. What follows is part of a selection rich in strong results, with near analogues and random picks from the rest.
# Target: human ether-à-go-go-related gene (hERG) potassium channel (human, UniProt Q12809)
# Test: primary screen, population patch clamp on CHO cells stably expressing hERG; higher = less effect of the substance
# 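Also: peak tail current of the secondary pulse compared with the same well before compound.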
# Chain of human ether-à-go-go-related gene (hERG) potassium channel (Q12809 whole entry, looked up): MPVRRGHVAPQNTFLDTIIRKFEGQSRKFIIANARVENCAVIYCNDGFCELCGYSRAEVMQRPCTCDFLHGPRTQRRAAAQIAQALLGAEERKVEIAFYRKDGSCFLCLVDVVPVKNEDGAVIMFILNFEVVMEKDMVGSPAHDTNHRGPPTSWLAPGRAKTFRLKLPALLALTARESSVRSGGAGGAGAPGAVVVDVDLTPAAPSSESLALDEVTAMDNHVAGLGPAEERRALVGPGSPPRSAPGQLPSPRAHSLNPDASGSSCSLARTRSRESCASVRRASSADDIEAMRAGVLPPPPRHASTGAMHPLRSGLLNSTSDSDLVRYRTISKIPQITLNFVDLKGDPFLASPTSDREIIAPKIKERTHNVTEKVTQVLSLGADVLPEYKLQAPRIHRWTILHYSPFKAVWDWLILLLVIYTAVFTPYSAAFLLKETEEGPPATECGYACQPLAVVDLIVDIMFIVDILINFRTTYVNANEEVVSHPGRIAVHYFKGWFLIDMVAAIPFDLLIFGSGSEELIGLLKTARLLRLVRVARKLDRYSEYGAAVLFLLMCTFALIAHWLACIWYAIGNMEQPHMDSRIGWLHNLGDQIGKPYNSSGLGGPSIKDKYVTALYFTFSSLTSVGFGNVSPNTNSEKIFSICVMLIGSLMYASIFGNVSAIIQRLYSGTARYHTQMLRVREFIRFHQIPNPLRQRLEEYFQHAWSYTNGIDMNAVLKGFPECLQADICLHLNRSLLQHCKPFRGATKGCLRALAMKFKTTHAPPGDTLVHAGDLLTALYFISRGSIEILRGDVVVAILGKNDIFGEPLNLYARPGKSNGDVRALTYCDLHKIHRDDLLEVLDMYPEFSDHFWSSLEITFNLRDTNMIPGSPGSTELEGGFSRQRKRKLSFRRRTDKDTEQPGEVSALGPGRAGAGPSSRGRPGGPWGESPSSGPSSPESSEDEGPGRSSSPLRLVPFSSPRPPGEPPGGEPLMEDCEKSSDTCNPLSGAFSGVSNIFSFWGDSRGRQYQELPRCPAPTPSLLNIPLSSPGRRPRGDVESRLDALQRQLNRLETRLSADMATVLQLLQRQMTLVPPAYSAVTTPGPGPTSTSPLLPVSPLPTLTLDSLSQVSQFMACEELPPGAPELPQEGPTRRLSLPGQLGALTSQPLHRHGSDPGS
row,Structure (SMILES),"hERG current change (%, negative = inhibition) at 10uM"
1,Cc1ccc(NC(=O)C(OC(=O)c2ccc(NC(N)=O)cc2)c2ccccc2)cc1Cl (stereo not drawn),-3.17%
2,CC(C)CCN1C(Nc2ccccc2)=NC[C@@H]1CC(C)C,-33.4%
3,Cc1cc(C)n2cc(CSc3ccccn3)nc2n1,13.6%
4,CCC(C)c1ccc(S(=O)(=O)N2CCN(C(C)CC(=O)O)CC2)cc1 (stereo not drawn),3.41%
5,COC(=O)c1sccc1-n1cccc1C(=O)C(=O)N1CCCC1,14.3%
6,Cc1ccc(NC(=O)OCCNC(=O)c2ccncc2)cc1,8.86%
7,COc1ccccc1CC(=O)N1CCN(c2ccc([N+](=O)[O-])cc2)CC1,-52%
8,CCOC(=O)CSc1nc(-c2ccc3c(c2)OCO3)ccc1C#N,7.3%
9,CCc1ccc(CN(C)Cc2nc(Cc3cccc(C(F)(F)F)c3)no2)nc1,-28.1%
10,N#CC1(NC(=O)CSc2nnc(Nc3ccccc3F)s2)CCCC1,0.45%
11,CCCc1ccc2oc(C(=O)N(C)Cc3cnccn3)c(C)c2c1,-10.9%
12,Cc1c(C(=O)NCC(c2ccco2)N2CCCC2)oc2ccc(Cl)cc12 (stereo not drawn),-42.1%
13,CSc1ccccc1OCc1cc(C(=O)N2CCSCC2)no1,0.366%
14,CCCCn1c(SC(C)C(=O)c2ccc(OC)cc2)nc2cc(S(N)(=O)=O)ccc21 (stereo not drawn),-18.1%
15,Cc1oc(-c2ccccc2F)nc1CSCC(=O)NC1CC1,3.12%
16,Cc1ccccc1CSCCNC(=O)CSCc1ccc([N+](=O)[O-])cc1,-51.3%
17,CC1CN(CCCCOc2cccc(Oc3ccccc3)c2)CC(C)O1.O=C(O)C(=O)O (stereo not drawn),-35.9%
18,CC1CC(NS(=O)(=O)c2cc3c4c(c2)CCN4C(=O)CC3)CC(C)(C)C1 (stereo not drawn),-63.1%
19,COc1ccc(-c2csc(NC(C)=O)n2)cc1OC,5.13%
20,CCOC(=O)C1CCN(Cc2ccc(-c3ccccc3)cc2)CC1,-28.8%
21,CCOc1ccc(CNC(=O)CCSCc2ccccc2F)cc1OC,5.18%
22,Cc1ccc(CS(=O)(=O)c2ncc(Cl)c(C(=O)Nc3nnc(C(C)C)s3)n2)cc1,9.25%
23,COC(=O)c1cccc(NC(=O)CSc2nnc(COc3ccc(C#N)cc3)n2-c2ccccc2)c1,-73.5%

row,Structure (SMILES),"hERG current change (%, negative = inhibition) at 10uM"
1,COc1ccc(N(C(=O)Cn2nnc(-c3ccccc3F)n2)C(C(=O)NCC2CCCO2)c2ccc(Cl)cc2)cc1 (stereo not drawn),22.6%
2,CC1CN(c2ccc([N+](=O)[O-])cc2C#N)CC(C)O1 (stereo not drawn),-48.6%
3,Cc1c(C)c2ccc(OC(C)C(=O)NC3CC(C)(C)NC(C)(C)C3)cc2oc1=O (stereo not drawn),7.7%
4,O=C(N/N=C/c1ccc(O)cc1)/C(=C/c1ccc([N+](=O)[O-])cc1)NC(=O)c1ccccc1,8.54%
5,Cc1ccc(C(C(=O)NC2CCCC2)N(Cc2ccc3c(c2)OCO3)C(=O)c2snc(C(N)=O)c2N)cc1 (stereo not drawn),10.7%
6,C#CCOCCOCCOCCNc1nc(N2CCN(C(=O)[C@H](CCC(=O)O)n3cc(C(N)Cc4ccc(O)cc4)nn3)CC2)nc(N2CCN(C(=O)[C@H](Cc3cc4ccccc4[nH]3)n3cc(C(N)[C@H](C)CC)nn3)CC2)n1.Cl (stereo partly drawn),5.43%
7,O=C(Nc1cccc(S(=O)(=O)N2CCOCC2)c1)C1=NN(c2ccccc2)C(=O)CC1,-42.9%
8,Cc1ccccc1NC(=O)C(C)N1C(=O)c2ccccc2C1=O (stereo not drawn),14.7%
9,CC(C)N=c1cc2n(-c3ccc(Cl)cc3)c3ccccc3nc-2cc1Nc1ccc(Cl)cc1,35.9%
10,C/C=C/c1ccc(OCCOCCOc2cccc3cccnc23)c(OC)c1,-50.5%
11,CCOC(=O)N1CCN(S(=O)(=O)c2cc(-c3nn4c(C)nnc4c4ccccc34)ccc2C)CC1,-29%
12,FC(F)Oc1ccc(NC(=S)Nc2ccc3cn[nH]c3c2)cc1,-79.5%
13,Nc1nonc1C(=O)NCCNc1ccc([N+](=O)[O-])cc1,-21.9%
14,CCCc1nnc(SCC(=O)N2CCOCC2)n1CC1CCCO1 (stereo not drawn),23.6%
15,CC1CCCCN1CC(=O)Nc1ccc(N2CCCCCC2)cc1.O=C(O)C(=O)O (stereo not drawn),-13.2%
16,COCCn1cnnc1SCC(=O)Nc1sccc1C(N)=O,-2.66%
17,Cc1cc(C)cc(OCC(O)CN2CCN(Cc3ccc4c(c3)OCO4)CC2)c1.Cl (stereo not drawn),-76%
18,CN(C)S(=O)(=O)Oc1ccsc1C(=O)Nc1ccc(Br)cc1,-12.2%
19,O=C(NCc1ccccc1)c1ccc2c(=O)n(CC3CCCO3)c(=S)[nH]c2c1 (stereo not drawn),-2.39%
20,CC(C)CC(=O)N1CCN(Cc2cccc(Cl)c2)CC1,7.42%
21,CC(C)Nc1nnc(SCC(=O)/C=C2\N(C)c3ccccc3C2(C)C)s1,-65.1%
22,NNC(=O)c1c(O)c2cccc3c2n(c1=O)CCC3,22.4%
